Hits are enriched below; roughly 7.5% of the tested compounds scored in any of these assays.
FMDV inh: High Throughput Screening for Foot and Mouth Disease Virus Antivirals | FMDV antiviral cell-based qHTS | Potency, µM (doses to about 57.9 µM), hits mostly inhibitors | 410,000 tested, 1.2% active; calls by dose curve; tested in HEK293T cells; further: read-out not given here; nearly all actives have a fitted effect of over 45% in size
HCV inhibitor: qHTS Assay for Inhibitors of Hepatitis C Virus (HCV) | Huh7.5.1 HCVcc-Cre infection, luciferase reporter, 44 h | Potency, µM (series often up to 41.8 µM), most hits filed as inhibitors | 340,000 tested, 3.4% active
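Antiviral activity was scored by luciferase reporter output from cells infected with HCVcc-Cre (~0.5 moi) in presence of compound, 44 h infection period, cells seeded 1,000/well 4 h prior.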
Vaccinia mCherry: qHTS for Stage-Specific Inhibitors of Vaccinia Orthopoxvirus: mCherry Reporter Primary qHTS; Vaccinia virus mCherry reporter infection, fluorescence; Potency, µM (titrated, usually from 36.5 µM), actives largely listed as inhibitors; 310,000 tested, 0.63% active; AID 720579, 2013; calls by dose curve; tested in A549 cells; further: nearly all actives have a fitted effect of over 35% in size
VACV Venus inh: qHTS for Stage-Specific Inhibitors of Vaccinia Orthopoxvirus: Venus Reporter Primary qHTS | Vaccinia virus Venus reporter expression, fluorescence | Potency, µM (top dose mostly 36.5 µM), usual class: inhibitors | 330,000 tested, 0.46% active; calls by dose curve; tested in A549 cells; further: nearly all actives have a fitted effect of over 30% in size
HCMV antiviral: qHTS Assay for inhibitors of the human cytomegalovirus (HCMV) | HFF cells, HCMV-luciferase reporter, 72 h; active compounds read low | activity change, negative = inhibition, % at 57.5 µM | 410,000 tested, 4.5% active | AID 1259415, 2018; in the data active means activity change below about -60%; inconclusive means no clear call, values can overlap the other calls; inactive means above about -39%
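Compounds were evaluated in HFFs infected with an HCMV luciferase reporter virus (MOI 1 PFU/cell). Luciferase in lysates collected 72 h post infection served as the replication measure.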
Giardia FBPA inh: qHTS Assay for Inhibitors of Fructose-1,6-bisphosphate Aldolase from Giardia Lamblia; purified Giardia FBPA; AID 2451, 2010; 290,000 tested, 0.71% active; Potency, µM (titrated, usually from 59.6 µM), usual class: inhibitors; A8B2U2; further: nearly all actives have a fitted effect of over 55% in size
Target sequence (A8B2U2 whole entry, looked up): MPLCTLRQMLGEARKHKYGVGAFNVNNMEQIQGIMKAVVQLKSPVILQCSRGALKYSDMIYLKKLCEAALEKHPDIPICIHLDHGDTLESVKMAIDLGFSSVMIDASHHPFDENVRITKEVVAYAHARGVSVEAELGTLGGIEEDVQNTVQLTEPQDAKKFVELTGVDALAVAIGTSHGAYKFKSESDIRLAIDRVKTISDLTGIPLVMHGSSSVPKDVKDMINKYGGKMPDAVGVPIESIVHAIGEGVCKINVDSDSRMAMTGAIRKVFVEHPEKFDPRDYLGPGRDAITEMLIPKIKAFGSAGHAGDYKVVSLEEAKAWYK
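Giardia FBPA (40 nM reagent) was preincubated 10 min at RT with compound (up to 57.5 uM final), then substrate plus GAPDH/TPI/NAD/arsenate coupling system with diaphorase/resazurin was added; resorufin fluorescence (525/598 nm) was read after 20 min.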
A number is an active result; ! = not confirmed by another sample. Unless noted, the call rests on the fitted dose curve; in most records, active means well fitted curve in the direction sought with a large enough effect; inconclusive means small, poorly fitted or top-dose-only effect, or another doubt; inactive means no such curve, though single readings can be large; an effect the other way counts as inactive or inconclusive.

For O=C(NC1CCN(Cc2ccccc2)CC1)c1ccc(S(=O)(=O)NCc2ccco2)cc1 the results were FMDV inh inactive, HCV inhibitor 4µM, Vaccinia mCherry inconclusive, VACV Venus inh inactive, HCMV antiviral inactive and Giardia FBPA inh inactive.
`CN(C)c1ccc(C2Nc3ccccc3C(=O)N2CCCN2CCOCC2)cc1` (centres undefined) gave FMDV inh 2.8µM, HCV inhibitor inactive, HCMV antiviral inactive and Giardia FBPA inh inactive.
O=C(c1ccc(N2CCCC2)c([N+](=O)[O-])c1)N1CCN(S(=O)(=O)c2ccccc2)CC1 was read as FMDV inh inconclusive, HCV inhibitor 14µM, Vaccinia mCherry inactive, VACV Venus inh inactive and HCMV antiviral inactive.
Cc1cc(C)cc(NC(=O)Cn2nnc(C(=O)NCc3ccccc3Cl)c2N)c1 was read as FMDV inh inactive, HCV inhibitor inactive, Vaccinia mCherry inconclusive, VACV Venus inh inconclusive, HCMV antiviral -79! and Giardia FBPA inh inactive.
For CC1Cc2ccccc2N1C(=O)c1ccc(N2CCCC2)c([N+](=O)[O-])c1 (centres undefined) the results were FMDV inh inconclusive, HCV inhibitor 13µM, Vaccinia mCherry inactive, VACV Venus inh inactive, HCMV antiviral inactive and Giardia FBPA inh inactive.
`CC(C)CNC(=O)/C=C/C=C/c1ccc2c(c1)OCO2` gave FMDV inh inactive, HCV inhibitor inactive, Vaccinia mCherry inactive, VACV Venus inh inactive and HCMV antiviral inactive.
`COc1ccc(S(=O)(=O)Nc2ccccc2C(=O)Nc2nc(-c3ccc(F)cc3)cs2)cc1OC` gave FMDV inh inactive, HCV inhibitor inconclusive, Vaccinia mCherry inconclusive, VACV Venus inh inconclusive, HCMV antiviral -76.4 and Giardia FBPA inh inactive.
Screening CCC(=O)Nc1nc2ccccc2n1Cc1ccccc1Cl returned FMDV inh inactive, HCV inhibitor inconclusive, HCMV antiviral inconclusive and Giardia FBPA inh inactive.
Cc1noc(-c2ccc(-c3noc(-c4cccc(F)c4)n3)cc2)n1 was read as FMDV inh inactive, Vaccinia mCherry inactive, VACV Venus inh inactive and HCMV antiviral inactive.
`OC(C[n+]1ccccc1)c1ccccc1` (centres undefined) gave FMDV inh inactive, HCV inhibitor inactive, HCMV antiviral inactive and Giardia FBPA inh inactive.
CCCCn1c(Nc2ccccc2)nc2ccccc21 was read as FMDV inh inactive, HCV inhibitor inactive, HCMV antiviral inactive and Giardia FBPA inh inactive.
Screening CCc1sc(C(=O)NCCc2ccc(S(N)(=O)=O)cc2)cc1Br returned FMDV inh inactive, HCV inhibitor inactive, Vaccinia mCherry inactive, VACV Venus inh inactive, HCMV antiviral -68 and Giardia FBPA inh inactive.
Screening COc1ccc(OC)c(S(=O)(=O)N/N=C\c2c[nH]c3ccccc23)c1 returned FMDV inh inactive, HCV inhibitor 11µM, Vaccinia mCherry inactive, VACV Venus inh inactive, HCMV antiviral inactive and Giardia FBPA inh inactive.
CCN(c1cccc(C)c1)S(=O)(=O)c1ccc(-c2cc(C)no2)s1 was read as FMDV inh inactive, HCV inhibitor inactive and HCMV antiviral -65.4.
Screening O=C(C[N+]1(CCO)CCOCC1)c1cccc2ccccc12 returned Vaccinia mCherry inactive and VACV Venus inh inactive.
For CCOc1cc2nc(-c3ccc(OC)c(OC)c3)nc(N3CC(C)OC(C)C3)c2cc1OC (centres undefined) the results were Giardia FBPA inh inactive.
`Cc1cc(O)ccc1C1(c2ccc(O)cc2C)OC(=O)c2ccccc21` gave FMDV inh inactive, HCV inhibitor inactive, VACV Venus inh inactive, HCMV antiviral -95.9 and Giardia FBPA inh inactive.
Screening COc1cccc(-c2nnn(CC(=O)N(CC(C)C)C3CCS(=O)(=O)C3)n2)c1 (centres undefined) returned FMDV inh inactive, HCV inhibitor inactive, Vaccinia mCherry inactive, VACV Venus inh inactive and HCMV antiviral inactive.
For O=c1c2ccccc2cnn1-c1nc2ccccc2[nH]1 the results were FMDV inh 1.8µM, HCV inhibitor inactive, HCMV antiviral -92 and Giardia FBPA inh inactive.

From PubChem
